Measured values: PubChem BioAssay AID1159580 (chemical genetic matrix, 2015)
Values joined by “and” are separate entries in the source; they are usually repeats but may differ in a detail not shown here. Identical values can stand only once. In all, about 5,500 compounds went through this assay and about 2,000 (36%) were called active. About 18% were inconclusive and are not listed. No stated cut-off is given here; in the data, active means normalized growth mostly below about 0.91 (no sharp cut-off); inconclusive means no clear call, values can overlap the other calls; inactive means mostly above about 0.92. The list shows a part of the results.

Experiment: chemical genetic growth profiling, strain panel (AID 1159580);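 further: tested at 20 µM; growth read once vehicle control cultures reached saturation at 30 °C; 1 = growth at the plate median or of vehicle wells; lower values mean less growth of the strain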
Details: S. cerevisiae deletion strains, growth OD

Measured: normalized growth

O=C(O)C1=CCCNC1
inactive: locus YAL021C, strain ccr4, active compounds read low 1.02 | locus YAL026C, strain drs2, active compounds read low 0.991 | locus YAL030W, strain snc1, active compounds read low 0.999 | locus YBL061C, strain skt5, active compounds read low 0.993 | locus YBR009C, strain hhf1, active compounds read low 1.04 | locus YBR021W, strain FUR4, active compounds read low 1.02 | locus YBR023C, strain chs3, active compounds read low 1.01 | locus YBR171W, strain sec66, active compounds read low 0.985 | locus YBR229C, strain ROT2, active compounds read low 1 | locus YBR231C, strain swc5, active compounds read low 0.981 | locus YBR279W, strain paf1, active compounds read low 0.988 | locus YCL011C, strain gbp2, active compounds read low 1.01 | locus YCL016C, strain dcc1, active compounds read low 1.02 | locus YCL029C, strain bik1, active compounds read low 0.974 | locus YCL061C, strain MRC1 (second series), active compounds read low 1.01 | locus YCL069W, strain vba3, active compounds read low 1 | locus YCR088W, strain abp1, active compounds read low 0.989 | locus YDL005C, strain med2, active compounds read low 0.978 | locus YDL035C, strain GPR1, active compounds read low 0.99 | locus YDL040C, strain nat1, active compounds read low 0.989 | locus YDL074C, strain BRE1, active compounds read low 0.984 | locus YDL101C, strain DUN1, active compounds read low 1.01 | locus YDL185W, strain tfp1, active compounds read low 0.968 | locus YDL192W, strain arf1, active compounds read low 0.973 | locus YDR001C, strain nth1, active compounds read low 0.99 | locus YDR069C, strain doa4, active compounds read low 0.999 | locus YDR101C, strain arx1, active compounds read low 0.979 | locus YDR137W, strain rgp1, active compounds read low 1.01 | locus YDR159W, strain sac3, active compounds read low 0.96 | locus YDR162C, strain NBP2, active compounds read low 1.04 | locus YDR195W, strain ref2 0.959 | locus YDR297W, strain sur2, active compounds read low 1 | locus YDR318W, strain mcm21, active compounds read low 0.995 | locus YDR334W, strain swr1, active compounds read low 0.979 | locus YDR335W, strain msn5, active compounds read low 0.995 | locus YDR363W, strain ESC2, active compounds read low 1.01 | locus YDR388W, active compounds read low 0.989 | locus YDR392W, strain spt3, active compounds read low 0.941 | locus YDR502C, strain sam2, active compounds read low 0.987 | locus YEL003W, strain gim4, active compounds read low 0.989 | locus YEL037C, strain rad23, active compounds read low 0.989 | locus YEL061C, strain CIN8 (second series), active compounds read low 0.987 | locus YEL061C, strain CIN8, active compounds read low 0.998 | locus YER002W, strain NOP16, active compounds read low 0.91 | locus YER015W, strain faa2, active compounds read low 0.984 | locus YER016W, strain bim1, active compounds read low 0.995 | locus YER110C, active compounds read low 0.965 | locus YER111C, strain swi4, active compounds read low 0.981 | locus YER155C, strain BEM2 (second series), active compounds read low 0.959 | locus YER155C, strain BEM2, active compounds read low 0.985 | locus YER167W, strain BCK2, active compounds read low 0.991 | locus YFR010W, strain ubp6, active compounds read low 0.973 | locus YGL078C, strain dbp3, active compounds read low 1.01 | locus YGL086W, strain mad1, active compounds read low 0.98 | locus YGL167C, strain pmr1, active compounds read low 0.99 | locus YGL173C, strain kem1, active compounds read low 0.99 | locus YGL227W, strain vid30, active compounds read low 0.989 | locus YGL240W, strain doc1, active compounds read low 0.986 | locus YGL248W, strain PDE1, active compounds read low 1.02 | locus YGL253W, strain hxk2, active compounds read low 0.981 | locus YGR135W, strain pre9, active compounds read low 0.997 | locus YGR229C, strain SMI1, active compounds read low 1.02 | locus YGR252W, strain gcn5, active compounds read low 1.15 | locus YHR013C, strain ard1, active compounds read low 0.979 | locus YHR027C, strain rpn1, active compounds read low 0.993 | locus YHR030C, strain SLT2, active compounds read low 0.985 and 1.04 | locus YHR079C, strain IRE1 (second series), active compounds read low 0.974 | locus YHR079C, strain IRE1, active compounds read low 1.04 | locus YHR094C, strain hxt1, active compounds read low 0.981 | locus YHR129C, strain ARP1, active compounds read low 0.992 | locus YHR142W, strain chs7, active compounds read low 1.02 | locus YHR200W, strain rpn10, active compounds read low 0.984 | locus YIL066C, strain RNR3, active compounds read low 1.01 | locus YIL073C, strain SPO22, active compounds read low 0.943 | locus YIL125W, strain kgd1, active compounds read low 0.987 | locus YIR030C, strain dcg1, active compounds read low 0.987 | locus YJL092W, strain hpr5, active compounds read low 0.991 | locus YJL095W, strain BCK1 (second series), active compounds read low 1 | locus YJL095W, strain BCK1, active compounds read low 1.05 | locus YJL115W, strain asf1, active compounds read low 0.985 | locus YJL129C, strain trk1, active compounds read low 0.99 | locus YJL134W, strain LCB3, active compounds read low 0.991 | locus YJL154C, strain vps35, active compounds read low 0.98 | locus YJL164C, strain tpk1, active compounds read low 1.02 | locus YJL166W, strain qcr8, active compounds read low 1.01 | locus YJL168C, strain set2, active compounds read low 0.993 | locus YJL187C, strain SWE1 (second series), active compounds read low 1.02 | locus YJR043C, strain POL32, active compounds read low 1.01 | locus YJR066W, strain TOR1, active compounds read low 0.997 | locus YJR075W, strain HOC1, active compounds read low 1.01 and 1 | locus YKL009W, strain mrt4, active compounds read low 0.961 | locus YKL068W, active compounds read low 1 | locus YKL085W, strain MDH1 (second series), active compounds read low 0.973 | locus YKL085W, strain MDH1, active compounds read low 0.973 | locus YKL160W, strain elf1, active compounds read low 1 | locus YKL190W, strain CNB1, active compounds read low 0.997 | locus YKR001C, strain vps1, active compounds read low 0.999 | locus YKR026C, strain gcn3, active compounds read low 0.981 | locus YKR091W, strain srl3, active compounds read low 0.995 | locus YLL001W, strain dnm1, active compounds read low 0.993 | locus YLL026W, active compounds read low 0.994 | locus YLL041C, strain sdh2, active compounds read low 0.987 | locus YLR027C, strain aat2, active compounds read low 0.969 | locus YLR039C, strain RIC1, active compounds read low 0.963 | locus YLR058C, strain SHM2, active compounds read low 1.01 | locus YLR102C, strain apc9, active compounds read low 0.97 | locus YLR113W, strain HOG1, active compounds read low 1.02 | locus YLR221C, strain rsa3, active compounds read low 0.96 | locus YLR258W, strain gsy2, active compounds read low 1.02 | locus YLR262C, strain YPT6 (second series), active compounds read low 1.01 | locus YLR262C, strain YPT6, active compounds read low 0.999 | locus YLR268W, strain sec22, active compounds read low 0.975 | locus YLR320W, strain mms22, active compounds read low 0.963 | locus YLR330W, strain CHS5, active compounds read low 0.984 | locus YLR342W, strain FKS1 (second series), active compounds read low 0.987 | locus YLR342W, strain FKS1, active compounds read low 0.983 | locus YLR357W, strain rsc2, active compounds read low 0.969 | locus YLR370C, strain arc18, active compounds read low 0.998 | locus YLR371W, strain rom2, active compounds read low 0.977 | locus YLR384C, strain iki3, active compounds read low 0.973 | locus YLR418C, strain cdc73, active compounds read low 1.04 | locus YML016C, strain PPZ1, active compounds read low 0.995 | locus YML032C, strain rad52, active compounds read low 0.989 | locus YML120C, strain ndi1, active compounds read low 1.01 | locus YML124C, strain tub3, active compounds read low 1.01 | locus YMR058W, strain fet3, active compounds read low 0.992 | locus YMR078C, strain ctf18, active compounds read low 0.974 | locus YMR125W, strain sto1, active compounds read low 1.01 | locus YMR129W, active compounds read low 0.992 | locus YMR205C, strain PFK2, active compounds read low 1.01 | locus YMR223W, strain ubp8, active compounds read low 1 | locus YMR231W, strain pep5, active compounds read low 0.985 | locus YMR263W, strain SAP30, active compounds read low 1 and 1.01 | locus YMR307W, strain GAS1, active compounds read low 1.12 | locus YNL067W, strain RPL9B, active compounds read low 1.03 | locus YNL071W, strain lat1, active compounds read low 1 | locus YNL153C, strain GIM3, active compounds read low 1.04 and 1.02 | locus YNL175C, strain NOP13, active compounds read low 1 | locus YNL183C, strain NPR1, active compounds read low 1.01 | locus YNL197C, strain WHI3, active compounds read low 0.915 | locus YNL209W, strain ssb2, active compounds read low 1.01 | locus YNL224C, strain SQS1, active compounds read low 1 | locus YNL233W, strain BNI4, active compounds read low 1.02 | locus YNL248C, strain rpa49, active compounds read low 0.965 | locus YNL250W, strain rad50, active compounds read low 0.978 | locus YNL271C, strain bni1, active compounds read low 0.994 | locus YNL298W, strain CLA4, active compounds read low 0.987 | locus YNL307C, strain MCK1, active compounds read low 0.992 | locus YNL322C, strain KRE1 (second series), active compounds read low 1 | locus YNL322C, strain KRE1, active compounds read low 1.01 | locus YNR049C, strain mso1, active compounds read low 0.976 | locus YNR052C, strain pop2, active compounds read low 1.01 | locus YOL006C, strain TOP1, active compounds read low 0.976 | locus YOL012C, strain htz1 1.03 | locus YOL147C, strain pex11, active compounds read low 0.984 | locus YOR001W, strain rrp6, active compounds read low 0.943 | locus YOR061W, strain CKA2, active compounds read low 0.992 | locus YOR069W, strain VPS5, active compounds read low 0.989 | locus YOR070C, strain gyp1, active compounds read low 0.982 | locus YOR080W, strain dia2, active compounds read low 0.987 | locus YOR083W, strain WHI5 (second series), active compounds read low 1.03 | locus YOR083W, strain WHI5, active compounds read low 1.01 | locus YOR106W, strain vam3, active compounds read low 1.01 | locus YOR136W, strain idh2, active compounds read low 0.984 | locus YOR144C, strain elg1, active compounds read low 0.988 | locus YOR184W, strain ser1, active compounds read low 0.97 | locus YOR231W, strain MKK1, active compounds read low 1.05 | locus YOR265W, strain rbl2, active compounds read low 0.992 | locus YOR270C, strain vph1, active compounds read low 0.976 | locus YOR290C, strain snf2, active compounds read low 0.985 | locus YOR316C, strain cot1, active compounds read low 0.98 | locus YPL051W, strain arl3, active compounds read low 0.981 | locus YPL055C, strain LGE1, active compounds read low 1.01 | locus YPL078C, strain atp4, active compounds read low 1.01 | locus YPL106C, strain sse1, active compounds read low 1.01 | locus YPL240C, strain hsp82, active compounds read low 0.992 | locus YPL256C, strain CLN2, active compounds read low 1.03 | locus YPR119W, strain clb2, active compounds read low 0.973 | locus YPR141C, strain kar3, active compounds read low 0.983 | locus YPR163C, strain tif3, active compounds read low 0.983 | locus YPR167C, strain met16, active compounds read low 0.958 | strain wtn01, active compounds read low 0.985
